ELG1 genotox: qHTS screen for small molecules that induce genotoxicity in human embryonic kidney (HEK293T) cells expressing luciferase-tagged ELG1; HEK293T ELG1-luciferase reporter, luminescence, 16 h; Potency, µM (series often up to 46 µM), inactives show at the top dose activity change, positive = activation, hits mostly activators; 1.3% of 330,000 active; AID 504466, 2011; note: % of control where 0% means no effect; nearly all actives have a fitted effect of over 60% in size
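Screening used a luciferase reporter fused to human ELG1 in HEK293T cells. Luminescence was read on a CCD plate imager after 16 hr exposure and 30 min ONE-Glo incubation.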
SMN2 splice up: qHTS Assay for Enhancers of SMN2 Splice Variant Expression. HEK293 SMN2-luciferase splicing reporter, luminescence, 30-36 h. 2.8% of 210,000 active. Potency, µM (series often up to 46.1 µM), for the others: top-dose activity change, positive = activation, most hits filed as activators. AID 1458, 2008; note: % of control where 0% means no effect; nearly all actives have a fitted effect of over 55% in size
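qHTS luciferase splicing reporter: luminescence rises when SMN2 exon 7 is included in transfected HEK293 cells. Compound exposure lasted 30-36 h at 37C, with 4.5 mM final sodium butyrate as control, followed by a ONE-Glo read.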
Rab9 promoter act: qHTS Assay for Rab9 Promoter Activators. Huh7 Rab9 promoter-luciferase reporter, luminescence, 24 h. Potency, µM (series often up to 9.22 µM), inactives show at the top dose activation, negative = inhibition, most hits filed as activators. 2.8% of 320,000 active; note: % of control where 0% means no effect; nearly all actives have a fitted effect of over 60% in size
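Luminescence from Amplite-detected luciferase (10 minutes, ambient) reports Rab9 promoter activation. Before that, stable Rab9-luciferase Huh7 cells (1500/well, reduced-serum OP-MEM I plus 10% FBS) were exposed to compound for 24 hours at 37C.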
FLuc modulator: qHTS profiling assay for firefly luciferase inhibitor/activator using purifed enzyme and Km concentrations of substrates (counterscreen for miR-21 project); Potency, µM (titrated, usually from 57.5 µM), for inactives: at the highest dose activity change, negative = inhibition, actives largely listed as inhibitors; Luciferin 4-monooxygenase (Photinus pyralis), P08659; 6.9% of 360,000 active; purified FLuc, Km substrates, luminescence inhibition;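 note: plate controls were vehicle for no effect and reference inhibitor for full effect; nearly all actives have a fitted effect of over 55% in size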
Target sequence (P08659 whole entry, looked up): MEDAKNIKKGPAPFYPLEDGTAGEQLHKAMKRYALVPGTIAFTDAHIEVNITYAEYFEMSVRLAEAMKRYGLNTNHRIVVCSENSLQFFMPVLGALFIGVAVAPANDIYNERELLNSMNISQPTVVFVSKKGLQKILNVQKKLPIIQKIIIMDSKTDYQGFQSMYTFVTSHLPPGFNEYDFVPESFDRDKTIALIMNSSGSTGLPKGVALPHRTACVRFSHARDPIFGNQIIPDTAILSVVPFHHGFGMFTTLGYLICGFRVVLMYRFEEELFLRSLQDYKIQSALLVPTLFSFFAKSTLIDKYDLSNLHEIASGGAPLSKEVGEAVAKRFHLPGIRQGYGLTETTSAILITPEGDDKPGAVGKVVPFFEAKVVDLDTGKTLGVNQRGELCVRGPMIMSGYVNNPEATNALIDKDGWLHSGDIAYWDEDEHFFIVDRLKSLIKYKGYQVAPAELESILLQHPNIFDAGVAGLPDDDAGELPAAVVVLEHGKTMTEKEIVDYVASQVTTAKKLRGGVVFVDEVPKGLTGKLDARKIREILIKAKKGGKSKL
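Purified P. pyralis luciferase, 10 nM final, with Km-level 10 uM D-luciferin and 10 uM ATP in 50 mM Tris acetate pH 7.5, 10 mM Mg acetate, 0.01% Tween-20, 0.05% BSA; 6-point qHTS titration about 60 µM downward; luminescence read.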
NPC1 promoter act: qHTS Assay for NPC1 Promoter Activators. Huh7 NPC1 promoter luciferase reporter, 24 h. Potency, µM (highest dose often 9.22 µM), for inactives: top-dose activation, most hits filed as activators. 2.4% of 320,000 active. AID 485313, 2010; note: % of control where 0% means no effect; nearly all actives have a fitted effect of over 60% in size
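In 1536-well qHTS, Huh7 cells harboring an NPC1 promoter–luciferase construct received compound for 24 h; activation was quantified by luminescence following luciferase reagent addition.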
KinaseGlo FLuc: Counterscreen for Luciferase (Kinase-Glo TM) Inhibition; Luciferin 4-monooxygenase (Photuris pensylvanica), Q27757; Kinase-Glo luciferase, ATP luminescence, 8 min; Potency, µM (highest dose often 38.3 µM), without a hit: at the highest dose activity change, negative = inhibition, actives largely listed as inhibitors; 0.28% of 200,000 active; note: % is set by controls: 0 for no effect and ±100 for the full control effect; nearly all actives have a fitted effect of over 60% in size
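Substrate mix (final 50 mM imidazole pH 7.2, 50 mM KCl, 7 mM MgCl2, 10 uM ATP, 0.01% Tween 20, 0.05% BSA) plus pin-tool compound, then Kinase-Glo detection mix; 8 min ambient, luminescence read.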
Starred values were filed as active, the others as inactive; [ ] = another dose, or the depositor's remark. The list is not random: actives were taken first. Their share in the collection is about 7.5%. Calls come from the whole dose curve; as a rule, active = well fitted curve in the direction sought with a large enough effect; inconclusive = small, poorly fitted or top-dose-only effect, or another doubt; inactive = no such curve, though single readings can be large; an effect the other way counts as inactive or inconclusive. Potency is the fitted concentration of half-maximal effect.

Results for O=C(N/N=C/c1ccccn1)c1ccc2nc[nH]c2c1 ?
ELG1 genotox: -12%; Rab9 promoter act: 3%; FLuc modulator: inconclusive; NPC1 promoter act: 21%

Results for Cc1c(NC(=O)Nc2ccc(Br)cc2F)sc2nc3n(c(=O)c12)CCC(C)CC3 (configuration not stated) ?
SMN2 splice up: -5%; FLuc modulator: 7%

How did Cc1cc(C)c2c(N)c(C(=O)Nc3ccc([N+](=O)[O-])cc3)sc2n1 do in these assays?
ELG1 genotox: inconclusive; Rab9 promoter act: 0.79µM*; FLuc modulator: -3%; NPC1 promoter act: 0.5µM*

How did CCCS(=O)(=O)c1c(S(=O)(=O)CCC)c2cc(CC)ccn2c1C(=O)c1ccc(Cl)cc1 do in these assays?
SMN2 splice up: -4%; FLuc modulator: -4%

What do the screens show for `Cc1ccc(-c2nsc(SCC(=O)NCC3CCCO3)n2)cc1` (configuration not stated)?
ELG1 genotox: -3%; SMN2 splice up: -51%; Rab9 promoter act: 29%; FLuc modulator: 17µM*; NPC1 promoter act: 20%; KinaseGlo FLuc: 0%

What do the screens show for `COc1ccc(C(=O)NCCn2cc(SCC(=O)Nc3ccc(F)cc3)c3ccccc32)cc1`?
SMN2 splice up: -26%; FLuc modulator: inconclusive

Results for NC(=O)C1CC(=O)N(c2ccc(OCC(=O)Nc3ccc(F)cc3)cc2)C1 (configuration not stated) ?
ELG1 genotox: 4%; Rab9 promoter act: 10%; FLuc modulator: -6%; NPC1 promoter act: 7%

What do the screens show for `CN(CCCS(=O)(=O)[O-])c1ccc(/C=C/c2ccc3ccccc3[n+]2C)cc1`?
ELG1 genotox: -1%; Rab9 promoter act: -3%; FLuc modulator: -11%; NPC1 promoter act: -5%

Results for OCC1(C2=NOC(O)(C(F)(F)F)C2)CCCCC1 (configuration not stated) ?
ELG1 genotox: 0%; SMN2 splice up: 8%; Rab9 promoter act: 10%; FLuc modulator: 0%; NPC1 promoter act: 2%; KinaseGlo FLuc: -2%

Results for O=C(c1cc(-c2cccnc2)nc2ccc(Br)cc12)N1CCN(c2ncccn2)CC1 ?
ELG1 genotox: -10%; SMN2 splice up: -16%; Rab9 promoter act: 3%; FLuc modulator: 21µM*; NPC1 promoter act: -1%; KinaseGlo FLuc: 1%

What do the screens show for `CCOc1ccc(C(=O)NCCn2cc(SCC(=O)NCCc3ccc(OC)c(OC)c3)c3ccccc32)cc1`?
SMN2 splice up: 0%; FLuc modulator: inconclusive

Results for O=C(COc1ccccc1Cl)OCc1cc(=O)n2nc(C3CC3)sc2n1 ?
FLuc modulator: 2%

How did O=C(N/N=C/C(Cl)=C\c1ccccc1)c1ccco1 do in these assays?
ELG1 genotox: inconclusive; Rab9 promoter act: 2.5µM*; FLuc modulator: 4.8µM*; NPC1 promoter act: 2.5µM*

Results for CCCCCc1ccc(-c2ccc(=O)[nH]n2)cc1 ?
ELG1 genotox: 19%; SMN2 splice up: -9%; Rab9 promoter act: 3%; FLuc modulator: 19µM*; NPC1 promoter act: 9%; KinaseGlo FLuc: 14%

How did CN(C)/C=N/c1ncc(C(=O)c2ccc3ccccc3c2)s1 do in these assays?
ELG1 genotox: 3%; SMN2 splice up: -29%; Rab9 promoter act: inconclusive; FLuc modulator: 24µM*; NPC1 promoter act: 23%; KinaseGlo FLuc: 0%

How did COc1cc(C(=O)Nc2ccc(N(C)C)cc2)c([N+](=O)[O-])cc1OC do in these assays?
ELG1 genotox: inconclusive; SMN2 splice up: -3%; Rab9 promoter act: -4%; FLuc modulator: 4.8µM*; NPC1 promoter act: 9%; KinaseGlo FLuc: -4%

Assay outcomes (PubChem BioAssay)
